# Shown are actives, neighbours in structure and some others; about 1.4% of the full set was active somewhere.
# GSIS activator – primary screen for activators of insulin secretion dependent on glucose, INS-1E cells, GLuc reporter luminescence | INS-1E GLuc reporter insulin secretion, 2-3 h | activation, % at 16.6 µM | 370,000 tested, 0.61% active;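 active means lowest replicate activation of at least 40%, so every replicate reaches that level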
# RAD54 branch – blocks human RAD54 Holliday junction branch migration. FAM/BHQ fluorescence. Q92698. inhibition, % at 10.4 µM. 360,000 tested, 0.14% active;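 active means mean normalized replicate activity at least 40 and at least half of replicates scoring 40 or more; inconclusive means only one of the two criteria met; inactive means mean below 40 and under half of replicates reaching 40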;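 further: inhibitors cause a drop in the FAM fluorescence signal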
# Target sequence (Q92698 whole entry, looked up): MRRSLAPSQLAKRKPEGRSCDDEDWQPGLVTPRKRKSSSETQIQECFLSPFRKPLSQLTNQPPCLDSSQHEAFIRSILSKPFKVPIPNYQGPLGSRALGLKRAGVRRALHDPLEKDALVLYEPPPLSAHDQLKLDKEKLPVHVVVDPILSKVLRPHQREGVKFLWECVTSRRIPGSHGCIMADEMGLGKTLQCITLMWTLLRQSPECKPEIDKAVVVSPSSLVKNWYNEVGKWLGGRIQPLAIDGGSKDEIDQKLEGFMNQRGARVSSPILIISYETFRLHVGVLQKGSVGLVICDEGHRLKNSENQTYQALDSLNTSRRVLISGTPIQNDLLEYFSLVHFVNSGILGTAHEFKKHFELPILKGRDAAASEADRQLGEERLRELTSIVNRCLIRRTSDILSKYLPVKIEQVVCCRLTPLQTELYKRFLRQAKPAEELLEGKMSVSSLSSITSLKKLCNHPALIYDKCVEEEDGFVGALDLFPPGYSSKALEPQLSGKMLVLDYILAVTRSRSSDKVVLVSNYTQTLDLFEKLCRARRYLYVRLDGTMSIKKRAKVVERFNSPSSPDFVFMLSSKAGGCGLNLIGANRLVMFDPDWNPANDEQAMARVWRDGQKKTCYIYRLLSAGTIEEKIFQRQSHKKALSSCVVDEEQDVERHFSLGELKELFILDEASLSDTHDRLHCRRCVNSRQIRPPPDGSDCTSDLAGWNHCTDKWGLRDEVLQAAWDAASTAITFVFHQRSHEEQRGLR
# PGC1a acetyl inh – PGC1a acetylation modulation, inhibitor mode. 350,000 tested, 0.17% active. inhibition, % at 15.6 µM. AID 651687. U2OS PGC1a acetylation, AlphaScreen anti-acetyl-lysine; with virally co-expressed GCN5 acetyltransferase;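 active means every replicate shows inhibition of at least 40%; inconclusive means mean inhibition at least 40% but some replicate below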
# AF4-AF9 inh – blocks AF4 peptide binding to human AF9; P42568; AlphaScreen, biotin-AF4 peptide binding to FLAG-AF9; inhibition, % at 10 µM; 350,000 tested, 0.47% active; AID 651704;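 active means every replicate reaching a set inhibition limit, whatever the replicate mean, cut at about 25% in these data; inconclusive means mean inhibition reaches that limit but some replicates miss it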
# ERAP1 HTS inh – ERAP1 (human) enzyme inhibition; Q9NZ08; recombinant ERAP1, Leu-AMC fluorescence, 60 min; inhibition, % at 10.7 µM; 340,000 tested, 0.15% active; AID 652197;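 active means mean replicate inhibition of at least 30%, or all replicates individually reaching that 30% level; inactive means mean below 30% and not every replicate reaching it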
# RAD52 anneal inh – RAD52 (human) annealing inhibition. P43351. recombinant RAD52 DNA annealing, FRET fluorescence. inhibition, % at 18.7 µM. 360,000 tested, 0.46% active;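 active means every replicate showing at least 50% inhibition; inconclusive means mean inhibition at least 50% but not in every replicate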
# Numbers stand for hits; – = inactive; ? = inconclusive; · = no result shown; ! = a repeat was not active.
SMILES,GSIS activator,RAD54 branch,PGC1a acetyl inh,AF4-AF9 inh,ERAP1 HTS inh,RAD52 anneal inh
COc1ccc2cc3cc(C(=O)NCCN4CCc5ccccc5C4)oc3nc2c1,·,–,–,·,·,·
CCCc1cc(=O)oc2cc(OCC(=O)NC3CCN(Cc4ccccc4)CC3)ccc12,44,–,–,–,–,–
CCOc1cc(NC(=O)c2ccco2)c(OCC)cc1NC(=O)c1cc(OC)c(OC)c(OC)c1,45,–,–,·,·,·
Cc1cccc(C2Nc3cccc4cccc(c34)N2)c1,–,–,·,–,–,–
CCN(CC)c1ccc(C(NC(=O)C(C)C)c2ccc3cccnc3c2O)cc1 (stereo not drawn),·,–,–,29.5,–,–
CCCCc1c(-c2ccccc2OC)ncn1Cc1cc(F)ccc1F,–,·,·,–,–,–
COc1ccc(NS(=O)(=O)c2ccc(C)c(NC(=O)CN3C(=O)NC4(CCCC4)C3=O)c2)cc1,–,–,–,40.8,–,–
COC(=O)C1=C(C)N(Cc2ccc(C(F)(F)F)cc2)C(=NCc2ccccc2C(F)(F)F)NC1c1ccc(Cl)cc1 (stereo not drawn),49,·,·,·,–,–
CNC[C@@H]1Oc2cc(C#Cc3ccccn3)ccc2S(=O)(=O)N([C@H](C)CO)C[C@H]1C,–,–,–,–,–,–
COc1ccc(-c2ccc(C3[C@@H]4CN(Cc5cccc(OC)c5)C[C@H]3N4)cc2)cc1 (stereo partly drawn),51!,·,–,–,–,67
O=S(=O)(c1ccccc1)N1C[C@@H]2N[C@H](C1)C2c1ccc(-c2ccccc2)cc1 (stereo partly drawn),–,·,–,–,–,73!
C[C@@H]1CN([C@H](C)CO)C(=O)c2cc(C#CCN(C)C)cnc2O[C@H]1CN(C)S(=O)(=O)c1cn(C)cn1,40,–,–,–,–,–
COc1ccc(CCNC(=O)COC(=O)c2ccc(C)s2)cc1OC,42,–,·,–,–,–
CCN1C(C#N)=C(C#N)N=C(C)CC1(C)C,–,·,109,–,–,–
CN1/C(=C/C(=O)c2nc(S(C)(=O)=O)ncc2Cl)C(C)(C)c2ccccc21,·,·,83,·,·,·
CCOc1ccc(OCCC(=O)N(CC)CC(=O)NCc2cccs2)cc1,41,–,–,–,–,–
O=[N+]([O-])c1c(NCCCO)cc(Sc2nc3ccccc3s2)c2nonc12,133.8,–,58.2,·,–,–
O=C(NCc1ccccc1)C(c1ccncc1)n1c(=O)c(-c2ccccc2)nc2ccccc21 (stereo not drawn),45,·,·,·,–,–
COc1ccc(C2N(c3ccccc3)C(=O)C2(F)F)cc1OC (stereo not drawn),44.3,–,–,–,–,–
NC1=NC[C@H](Cc2ccccc2)N1CCCCC1CCCCC1,469.5,–,·,–,–,–
COC(=O)[C@@H]1[C@@H](CO)[C@@H]2Cn3c(cccc3=O)[C@@H]2N1CC1CCOCC1,–,–,·,–,–,–
C[C@@H]1CN([C@@H](C)CO)C(=O)c2cc(C#CCN(C)C)cnc2O[C@@H]1CN(C)Cc1ccc(-c2ccccc2)cc1,–,–,–,–,–,–
C[C@@H]1CCCCO[C@@H](CN(C)CC2CCCCC2)[C@H](C)CN([C@@H](C)CO)C(=O)c2cc(NC(=O)NC3CCCCC3)ccc2O1,–,–,–,·,·,·
CCCNC(=O)C[C@H]1C[C@@H]2c3cc(NS(=O)(=O)c4ccc(OC)cc4)ccc3O[C@@H]2[C@@H](CO)O1,–,–,–,·,·,·
COc1cccc(C2=NN(C(C)=O)C(c3cccs3)C2)c1 (stereo not drawn),–,–,–,–,–,–
SMILES,GSIS activator,RAD54 branch,PGC1a acetyl inh,AF4-AF9 inh,ERAP1 HTS inh,RAD52 anneal inh
COc1ccccc1-c1ccc2c(c1)[C@@H]1[C@@H](CCN1C(=O)c1ccc3c(c1)OCO3)[C@H](CO)N2,–,–,–,–,·,–
CCCC(=O)NC(c1cccc([N+](=O)[O-])c1)c1ccc2cccnc2c1O (stereo not drawn),–,–,–,34.0,–,–
CC(C)(C)c1ccc(CCC2OCC(C[N+]3(C)CCOCC3)O2)cc1 (stereo not drawn),–,–,73.3,·,104.3,–
O=C(O)c1cccc(N/N=C/c2sc(N3CCOCC3)nc2-c2ccccc2)c1,41.5,–,–,·,·,·
COc1ccc(N(C(=O)c2ccco2)C(C(=O)NC2CCCCC2)c2cccs2)cc1OC (stereo not drawn),·,·,–,·,·,·
COC(=O)C1=C(C)N(Cc2ccc(C(F)(F)F)cc2)C(=NCc2ccccc2C(F)(F)F)NC1c1cccc(Cl)c1 (stereo not drawn),242,·,·,·,–,–
Cc1ccc(S(=O)(=O)N2CCCC(C(=O)NCc3ccccn3)C2)cc1 (stereo not drawn),–,–,–,·,·,·
CCCCCCCCOC(=O)c1nc(Cl)c(Cl)c(N)c1Cl,60,–,–,–,–,–
CCCNC(=O)N1CCC2(CC1)CN(C(C)=O)[C@@H](CO)c1[nH]c3cc(OC)ccc3c12,–,·,·,·,·,·
Cc1ccc(-c2nc(Nc3cccc(O)c3)c3ccccc3n2)cc1,–,–,·,–,–,–
CCCC(=O)N1CC2(C1)CN(C(=O)C1CC1)[C@H](CO)c1[nH]c3cc(OC)ccc3c12,–,·,·,–,–,–
COCCn1c(-c2ccc3ccccc3c2)nc2c1c(=O)[nH]c(=O)n2CC(C)C,48,–,·,–,–,–
CC1(Cc2cccc(F)c2)C(=O)Nc2ccc(-c3cccnc3)cc21 (stereo not drawn),–,–,–,–,–,–
CC(C)(C)Nc1nc(Cl)nc(NCc2ccccc2)n1,–,–,–,–,–,–
CCOc1ccc(NS(=O)(=O)c2cc(NC(=O)CCNC(=O)c3ccco3)ccc2OC)cc1,–,–,·,–,–,–
COc1ccc(N2CCN(c3nc(=S)n(-c4ccccc4)c(C)c3C(C)=O)CC2)cc1,–,–,–,·,–,–
CC1(Cc2ccc(Cl)cc2)C(=O)Nc2ccc(-c3cccnc3)cc21 (stereo not drawn),–,–,45.9,–,–,–
O=C(CC1CC1)N[C@H]1CC[C@@H](CCNS(=O)(=O)c2ccc(Cl)cc2)O[C@H]1CO,–,–,–,–,–,–

# Compound activity as filed in PubChem.
